Measured values from PubChem BioAssay AID463188 (University of Pittsburgh Molecular Library Screening Center, 2010).
Screen size: about 1,300 compounds; about 360 (28%) were called active.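 The calls were made as follows: active = average inhibition of at least 50%, with Z-scores no higher than 3 in both the phospho-tyrosine peptide and fluorescence counterscreens; inactive = the rest.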 These entries were drawn from the full list.

Legend:
[1] = Nef-activated Hck kinase blockers, duplicate retest – biochemical, Z-Lyte FRET, 384-well, p-Tyr peptide counterscreen, confirmation (AID 463188); conditions: Recombinant Hck-YEEI:Nef, Z-Lyte FRET kinase assay; measured here: p-Tyr peptide counterscreen; at 10 µM
[2] = target: Tyrosine-protein kinase HCK (Homo sapiens) (UniProt P08631); experiment: as above; conditions: Recombinant Hck-YEEI:Nef, Z-Lyte FRET kinase assay; at 10 µM; stronger effect = higher value
Tyrosine-protein kinase HCK (Homo sapiens), sequence (P08631 whole entry, looked up): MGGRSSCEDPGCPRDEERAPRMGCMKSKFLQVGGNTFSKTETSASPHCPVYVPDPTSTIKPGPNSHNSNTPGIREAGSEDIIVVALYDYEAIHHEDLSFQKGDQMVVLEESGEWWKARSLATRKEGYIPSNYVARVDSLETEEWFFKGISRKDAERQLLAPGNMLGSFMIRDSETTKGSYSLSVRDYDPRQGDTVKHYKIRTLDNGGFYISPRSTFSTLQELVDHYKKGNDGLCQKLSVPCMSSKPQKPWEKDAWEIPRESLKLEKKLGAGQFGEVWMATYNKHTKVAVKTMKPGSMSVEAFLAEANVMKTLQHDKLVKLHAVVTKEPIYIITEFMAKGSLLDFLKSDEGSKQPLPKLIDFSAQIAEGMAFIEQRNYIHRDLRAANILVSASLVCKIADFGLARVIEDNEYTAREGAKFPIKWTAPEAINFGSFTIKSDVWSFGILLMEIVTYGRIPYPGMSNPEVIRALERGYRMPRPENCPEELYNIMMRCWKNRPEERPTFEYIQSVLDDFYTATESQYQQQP

Structure (SMILES) | z-score [1] | inhibition [2] | inhibition [1]
O=C(NCc1ccccc1)C1CCCN(c2nc3ccsc3c(=O)s2)C1 (configuration not stated) | 2.05 | 18.7% (inactive) | 
CN(C)S(=O)(=O)c1cccc(-c2nn(-c3ccccc3)cc2/C=C2\SC(=S)N(CC(=O)O)C2=O)c1 | -1.38 | 38.1% (inactive) | 
Cc1ccc(-c2cc(C(=O)NCc3cn(C)nc3C)c3cc(Br)ccc3n2)cc1 | -0.98 | 46.1% (inactive) | 
CC(C)(C)OC(=O)NCCCCCC(=O)N/N=C/c1coc2ccccc2c1=O | -0.798 | 80.9% (active) | 
c1ccc(CSc2nnc(-c3ccco3)c(-c3ccco3)n2)cc1 | 0.442 | 26.4% (inactive) | 
O=C(Nc1ccc(S(=O)(=O)Nc2nccs2)cc1)c1cc(-c2ccncc2)nc2ccccc12 | -0.658 | 65.3% (active) | 
CCN(CC)c1ccc2cc(C(=O)O)c(=O)oc2c1 |  |  | 180
Cc1cccn2c(=O)c3cc(C#N)c(=O)n(CCCN4CCOCC4)c3nc12 |  |  | 248
CN(CC(=O)Nc1cccc(F)c1)CC(=O)Nc1cccc([N+](=O)[O-])c1 | -0.0694 | 62.1% (active) | 
Cc1ccc(S(=O)(=O)c2c(N)n(C)c3nc4ccccc4nc23)cc1 | 15.1 | 51.3% (inactive) | 
COC/C=C/C1=CC2=CC(=O)C(C)(OC(=O)CCC(=O)OC)C(=O)C2=CO1 (configuration not stated) | -0.884 | 43.8% (inactive) | 
CCOc1ccccc1C1C(C(=O)OC)=CN(C)C=C1C(=O)OC |  |  | 41.6
Cc1ccc(/C=C/C(=O)Nc2ccc([N+](=O)[O-])c(NC(=O)/C=C/c3ccc(C)o3)c2)o1 | -2.13 | 51.4% (active) | 
O=C(O)CCn1cc(/C=C/C(=O)c2ccc(Cl)cc2)c(-c2cccc(Br)c2)n1 | -0.131 | 24.8% (inactive) | 
CC(C)n1cnc2c(Nc3cccc(Cl)c3)nc(N(CCO)CCCO)nc21 | -1.42 | 92.6% (active) | 
Cc1cccc(-[n+]2c(-c3cccc(Br)c3)[nH]c3nc4ccccc4nc32)c1 | -0.694 | 13.5% (inactive) | 
COc1ccc(C(=O)n2nc(-c3ccc(Cl)cc3)nc2N)cc1OC | 3.28 | 2.06% (inactive) | 
O=[N+]([O-])c1cccc(Nc2c3ccccc3nc3ccccc23)c1 | 0.872 | 9.19% (inactive) | 
Cc1cc(/C=N/Nc2ccc([N+](=O)[O-])cn2)c(C)n1-c1cccc(C(=O)O)c1 | 0.131 | 38.5% (inactive) | 
O=C(Cc1ccccc1)Nc1cccc(C(=O)N/N=C/c2ccco2)c1 | -0.994 | 30% (inactive) | 
O=C(Nc1ccncc1)c1cc(-c2ccccn2)nc2ccc(Br)cc12 | 0.0526 | 76.4% (active) | 
CN(C(=O)COC(=O)c1cc(-c2ccco2)nc2ccccc12)C1CCS(=O)(=O)C1 (configuration not stated) | 0.38 | 49.5% (inactive) | 
Cc1ccc(-n2c(=O)c(C#N)cc3c(=O)n4ccccc4nc32)cc1C |  |  | 15.8
Cc1ccc(SC(CC(=O)c2ccc(C(C)(C)C)cc2)C(=O)O)cc1 (configuration not stated) | -0.516 | 20.8% (inactive) | 
COC(=O)C1=CN(Cc2ccc(OC)c(OC)c2)C=C(C(=O)OC)C1c1cccs1 |  |  | 22.9

Structure (SMILES) | z-score [1] | inhibition [2] | inhibition [1]
Cc1cc(OC(=O)c2ccccc2Cl)ccc1N1C(=O)CCC1=O | 0.0636 | 11.5% (inactive) | 
O=[N+]([O-])c1cc(Cl)cc(/C=N/NC(=S)Nc2cc(S(=O)(=O)N3CCOCC3)ccc2Cl)c1O | -0.299 | 63.6% (active) | 
COc1cccc(CNC(=O)CCC2CCCN(Cc3ccc(OC(F)F)cc3)C2)c1 (configuration not stated) | 0.273 | 13.3% (inactive) | 
O=C1Oc2ccccc2C(=O)/C1=C/c1ccccc1O | -0.0667 | 30.1% (inactive) | 
Clc1ccc2c(c1)C1=C(C(c3ccncc3)O2)C(c2ccc(Br)cc2)n2ncnc2N1 (configuration not stated) | 1.34 | 92.8% (active) | 
CCn1c(=N)c(C(=O)NCCCOC)cc2c(=O)n3cccc(C)c3nc21 |  |  | 192
N#Cc1c(-c2cccs2)nc(SCC(=O)c2ccc(Br)cc2)[nH]c1=O | -2.14 | 54.2% (active) | 
CCOc1ccc(-c2nc(N)ncc2-c2ccccc2OC)c(O)c1 | -1.74 | 63.2% (active) | 
O=C(CSc1cccc2cccnc12)N/N=C/c1cccnc1 | -0.0644 | 36.9% (inactive) | 
CCCCN(CCCC)CC(O)Cn1c2ccccc2c(=O)c2ccccc21 (configuration not stated) |  |  | 80.9
O=C(NNC(=O)c1csc(-c2cccnc2)n1)Nc1ccc(Cl)cc1 | -0.478 | 11.4% (inactive) | 
COc1cccc(C(=O)c2cc3ccc(O)cc3oc2=O)c1 |  |  | 51.8
OC(c1nnc(-c2ccccc2)o1)c1cccs1 (configuration not stated) | -1.39 | 19.9% (inactive) | 
COC(=O)Cc1cc(=O)oc2c(C)c(O)ccc12 |  |  | 94.6
CCn1c(=O)c2cc(C(=O)Nc3cccc(C(C)=O)c3)sc2c2ccccc21 | 0.522 | 30.2% (inactive) | 
Oc1c(Cl)cc(Cl)c(Cl)c1Cc1c(O)c(Cl)cc(Cl)c1Cl | -1.64 | 12.2% (inactive) | 
COC(=O)c1ccc(OCC(O)CN(CCO)CC(O)Cn2ccc3ccccc32)cc1 (configuration not stated) | 3.64 | -1.67% (inactive) | 
COc1ccc(N=Cc2c(O)[nH]c3ccccc23)cc1OC | 2.53 | 67.3% (active) | 
Cc1cc(C)c2nc(-c3cccnc3)cc(C(=O)Nc3ccc(S(=O)(=O)Nc4onc(C)c4C)cc3)c2c1 | -1.22 | 40.5% (inactive) | 
C=C(C)COc1ccc(-c2nc(N)ncc2-c2ccccc2OC)c(O)c1 | -0.555 | 55.8% (active) | 
CC(=O)Oc1ccc2c(C)c(CC(C)O)c(=O)oc2c1 (configuration not stated) |  |  | 122
Cc1ncc(CC(=O)n2cc(C(=O)c3cc(Cl)ccc3O)cn2)s1 | -1.16 | 75% (active) | 
CCCn1c(=NC(C)=O)c(C(=O)OCC)cc2c(=O)n3ccccc3nc21 | 85.9 | 33.1% (inactive) | 
COCCCn1c(-c2cccs2)nc2nc3ccccc3nc21 |  |  | 61.4
